Screening results from PubChem.
Hits are enriched below; roughly 2.4% of the tested compounds scored in any of these assays.
Cruzain Triton: cruzain (T. cruzi) inhibition with detergent | 200,000 tested, 0.43% active | purified cruzain, Z-FR-AMC fluorescence, 0.01% Triton | Potency, µM, usual class: inhibitors | P25779; also: nearly all actives have a fitted effect of over 40% in size
Target sequence (P25779 123-467 limits assumed): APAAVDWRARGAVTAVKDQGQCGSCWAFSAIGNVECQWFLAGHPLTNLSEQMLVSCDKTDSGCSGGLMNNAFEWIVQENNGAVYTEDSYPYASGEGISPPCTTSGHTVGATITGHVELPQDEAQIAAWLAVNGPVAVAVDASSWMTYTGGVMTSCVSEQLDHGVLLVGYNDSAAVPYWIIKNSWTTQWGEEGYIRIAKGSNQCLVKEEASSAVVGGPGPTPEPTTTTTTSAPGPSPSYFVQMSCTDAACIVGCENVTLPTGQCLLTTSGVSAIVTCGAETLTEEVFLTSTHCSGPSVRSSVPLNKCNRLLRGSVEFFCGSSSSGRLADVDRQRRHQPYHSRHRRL
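Sodium acetate buffer (100 mM, pH 5.5) containing 5 mM DTT and 0.01% Triton X-100 hosted 1.5 nM cruzain and test compound for 15 min at room temperature. Cleavage of 2 uM Z-FR-AMC was then tracked by fluorescence.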
Cruzain noTriton: inhibitors of Trypanosoma cruzi cruzain without detergent; purified cruzain, Z-FR-AMC fluorescence, no detergent; Potency, µM, hits mostly inhibitors; 200,000 tested, 2.3% active; also: nearly all actives have a fitted effect of over 40% in size
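Detergent-free condition (0.00005% Triton X-100) in acetate buffer pH 5.5 with DTT. 1.5 nM enzyme and compound were pre-mixed 15 min, then 2 uM Z-FR-AMC substrate added; reaction progress from fluorescence change between first and third reads (60 s).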
Hits are given with their value; 0 = inactive; ? = inconclusive. Calls follow the shape of the dose curve; as a rule, active = well fitted curve in the direction sought with a large enough effect; inconclusive = small, poorly fitted or top-dose-only effect, or another doubt; inactive = no such curve, though single readings can be large; an effect the other way counts as inactive or inconclusive.

SMILES	Cruzain Triton	Cruzain noTriton
COc1ccccc1NS(=O)(=O)c1cc(NC(=O)c2cccs2)ccc1N1CCCC1	0	?
CNCCCCCCCCSc1nc(C(C)C)ccc1C(=O)c1cccs1	0	0
COc1ccc(/C=C/C(=O)/C=C/c2ccc(OC)cc2OC)c(OC)c1	0	3.16µM
COc1cc(/C=c2\sc3n(c2=O)CCCN=3)ccc1O	0	0
O=C(CSc1ccc2nc(-c3ccccc3)cn2n1)Nc1ccccc1	0	?
CN1C(=O)Cc2cc(S(=O)(=O)NCc3ccc(Cl)cc3)ccc21	0	0
COc1ccc(C(=O)Oc2cc(-c3ccc(OC)c(OC)c3)cc(=O)c3c(C)oc(C)c23)cc1	0	0
CC(C)CCNC(=O)CSCc1cnn(-c2ccccc2)c1-n1cccc1	0	0
CCCCCC(=O)Nc1nc(C)c(-c2csc(Nc3cc(Cl)ccc3C)n2)s1	0	10µM
Cc1ccc(S(=O)(=O)Nc2ccc(S(=O)(=O)N3CCCC3)cc2)cc1	0	0
CCCCSc1nc2c(cnn2-c2ccc(C)c(C)c2)c(=O)[nH]1	0	20µM
CN(c1ccc(OCC(=O)Nc2nc(-c3ccccc3)cs2)cc1)S(=O)(=O)c1ccc(F)cc1	0	7.9µM
Cc1cc(C(=O)CSc2nnc(-c3ccco3)o2)c(C)n1CC1COc2ccccc2O1 (configuration not stated)	0	?
COc1ccc(S(=O)(=O)N2CCN(c3c(C)cccc3C)CC2)cc1OC	0	0
CC1=C(c2ccc(Cl)cc2)S(=O)(=O)NC1=NCCCN1CCN(c2cc(C)ccc2C)CC1	0	0
CC(=O)NCCNc1ncnc2ccc(-c3ccccc3C(F)(F)F)cc12	0	0
O=C(NCCc1nc2ccccc2n1Cc1ccc(Cl)cc1)c1ccccc1	6.3µM	0
CCOC(=O)c1ccc(NC(=O)CSc2ncc(S(=O)(=O)c3ccc(C)c(Cl)c3)c(=O)[nH]2)cc1	28µM	?
CN(Cc1ccccc1)c1nc2c(S(=O)(=O)c3ccccc3)nnn2c2ccsc12	0	0
COc1ccc(C(=O)NCc2ccc3c(c2)CCN3C(=O)c2ccc(F)cc2)cc1	0	0
COc1ccc(NC(=O)CC2C(=O)N(c3ccc(C)cc3)C(=O)N2CCc2ccccc2)cc1 (configuration not stated)	0	0
Cc1ccc(SCc2cc(=O)[nH]c(/N=C(\N)Nc3ccccc3Sc3ccccc3)n2)cc1	0	12.6µM
COc1ccccc1CNC(=O)CC1N=C2c3ccccc3N=C(SCC(=O)Nc3ccc(F)cc3)N2C1=O (configuration not stated)	0	?
O=S(=O)(c1ccc(Cl)cc1)c1nc(-c2cccc(Br)c2)oc1NCc1ccccc1	0	13µM
CC(C)(C)c1ccc(C(=O)NC(Cc2c[nH]c3ccccc23)C(=O)OCC(=O)c2ccccc2)cc1 (configuration not stated)	0	?
SMILES	Cruzain Triton	Cruzain noTriton
Cc1ccccc1C(=O)Nc1ccc2nc(SCC(=O)N3CCc4ccccc43)sc2c1	0	10µM
Cc1cccc(NC(=S)N/N=C/c2c[nH]c3ccccc23)c1	?	0
Cc1cccc(N2CCN(C(=O)c3ccc(Cl)c(S(=O)(=O)N4CCc5ccccc5C4)c3)CC2)c1C	0	10µM
Cc1ccc(NC(=O)Cn2cnc3sc(C(=O)O)c(C)c3c2=O)cc1Cl	0.0063µM	0
CCOc1ccc(C(=O)Nc2ccc(NC(=O)c3cccs3)cc2)cc1[N+](=O)[O-]	0	7.94µM
COc1ccccc1CNS(=O)(=O)c1ccc(F)c(C(=O)Nc2cc(Cl)ccc2OC)c1	0	0
Cc1sc(NC(=O)c2cccc([N+](=O)[O-])c2)c(C(N)=O)c1-c1ccc(C(C)(C)C)cc1	0	13µM
N#C/C(=C/c1ccc(O)cc1)c1nc(-c2ccc(-c3ccccc3)cc2)cs1	0	0
CCOc1ccc(NC(=O)Cn2cc(S(=O)(=O)N3CCN(c4ccccc4F)CC3)c3ccccc3c2=O)cc1	0	15.8µM
Fc1cccc(Nc2nc3ccccc3n3nnnc23)c1	0	?
CCCC/C=C/C(NC(=O)c1ccc(-c2ccccc2)cc1)c1ccccc1 (configuration not stated)	0	16µM
CCC(CC)C(=O)Nc1cccc(-c2nc3cccnc3s2)c1C	0	0
O=C1N=C(N2CCN(c3cccc4ccccc34)CC2)S/C1=C/c1cccs1	0	20µM
CCOC(=O)c1ccc(NC(=O)CSc2nccn2-c2ccc(OCC)cc2)cc1	0	0
CCOc1ccccc1N1CC(c2nc3ccccc3n2CCCOc2ccccc2)CC1=O (configuration not stated)	0	?
CCCOC(=O)c1c(NC(=O)C2c3ccccc3Oc3ccccc32)sc2c1CCCC2	0	25µM
CCOc1ccc(-c2nn(-c3ccccc3)cc2/C=C2\SC(=S)N(Cc3ccco3)C2=O)cc1	0	10µM
COc1ccc(N(CC(=O)N/N=C/c2ccc(-c3ccc([N+](=O)[O-])cc3)o2)S(=O)(=O)c2ccc(C)cc2)cc1	0	4µM
Cc1cc(C)cc(NS(=O)(=O)c2ccc(NC(=S)NC(=O)c3cccs3)cc2)c1	0	25µM
CCOc1ccc(N(CC)S(=O)(=O)N2CCCC(C(=O)Nc3cc(Cl)ccc3C)C2)cc1 (configuration not stated)	0	0
Cc1oc2ccc(O)c(CN3CCN(Cc4ccccc4)CC3)c2c1C(=O)Nc1cccc(Cl)c1C	0	0
COc1ccc2c(c1)c1c(c(=O)n(-c3cccc(Cl)c3)c(=O)n1CC(=O)N1CCCC1)n2C	0	0
COc1ccc(-n2c(/C=C/c3cccc4ccccc34)nc3ccccc3c2=O)cc1Cl	0	?
O=C1[C@@H]2[C@@H](C(=O)N1c1ccc(OCc3ccccc3)cc1)[C@@H]1c3ccccc3[C@@H]2[n+]2ccccc21	0	0
Cc1ccc(NC(=O)CSc2nc3ccccc3nc2Cc2ccccc2)c(C)c1	0	0
SMILES	Cruzain Triton	Cruzain noTriton
O=C(c1ccco1)N1CCC2(CC1)CN(c1ccccn1)C2	0	0
Cc1ccc(C)c(Nc2ncnc3onc(C)c23)c1	0	0
CC(C)OCCCNc1ncnc2c1[nH]c1ccccc12	?	16µM
Cc1c(C(=O)N/N=C/c2ccc(N(C)C)cc2)[nH]c2ccc(Cl)cc12	0	10µM
COc1ccc(-c2noc(CSc3nc4sc(C)c(C)c4c(=O)n3-c3ccccc3)n2)cc1	0	7.9µM
COc1ccccc1NC(=S)NC(=O)c1ccc(-c2ccc(Cl)cc2)o1	0	?
COc1ccc(NC(=O)c2ccc3c(=O)n4nc(Nc5cccc(Cl)c5C)sc4nc3c2)cc1	0	0
COc1ccc(-c2nc(SCC(=O)NCCCc3ccccc3)n[nH]2)cc1	0	0
O=C1/C(=C/c2ccccc2O)SC(=S)N1Cc1cccnc1	0	0
CCCNC(=O)c1ccc2c(c1)nc1n2CCCCC1	0	0
Nc1nn(-c2ccccc2)nc1C(=O)OCc1ccccc1Br	0	0
CCOCCCNC(=O)C(c1ccc(Cl)cc1)N(Cc1ccc2c(c1)OCO2)C(=O)c1ccccc1O (configuration not stated)	0	?
O=[N+]([O-])c1cccc2ccc(/C=C/c3ccc(C(F)(F)F)cc3)nc12	0	0
Cc1ccc2c(CC(=O)Nc3ccc(S(=O)(=O)N4CCCCC4)cc3)coc2c1	0	25µM
